Like-named read-outs stand apart in the source and are kept apart here.
What was measured:
[1] = test system: PKN1; conditions: read-out: apparent Kd, n = 1
[2] = test system: PLK4; conditions: read-out: apparent Kd, n = 1

Substance Lestaurtinib has a potency estimated from few doses ([1]; compound concentrations:100 nM and 1000 nM (sheet 'Lestaurtinib' of Supplementary Table 1),run:Lestaurtinib_02624_R2,Plate:MR020) of 430 nM, a potency estimated from few doses ([1]; compound concentrations:100 nM and 1000 nM (sheet 'Lestaurtinib' of Supplementary Table 1),run:Lestaurtinib_02624_R3,Plate:MR020) of 513 nM and a potency estimated from few doses ([1]; compound concentrations:100 nM and 1000 nM (sheet 'Lestaurtinib' of Supplementary Table 1),run:Lestaurtinib_02724_R1,Plate:MR021) of 487 nM. For the same substance, the potency estimated from few doses ([1]; compound concentrations:100 nM and 1000 nM (sheet 'Lestaurtinib' of Supplementary Table 1),run:Lestaurtinib_02724_R2,Plate:MR021) was 386 nM, the potency estimated from few doses ([1]; compound concentrations:100 nM and 1000 nM (sheet 'Lestaurtinib' of Supplementary Table 1),run:Lestaurtinib_02741_R3,Plate:MR023) was 518 nM and the potency estimated from few doses ([1]; compound concentrations:100 nM and 1000 nM (sheet 'Lestaurtinib' of Supplementary Table 1),run:Lestaurtinib_02748_R1,Plate:MR024) was 418 nM. The potency estimated from few doses ([1]; compound concentrations:100 nM and 1000 nM (sheet 'Lestaurtinib' of Supplementary Table 1),run:Lestaurtinib_02748_R2,Plate:MR024) was 511 nM, the potency estimated from few doses ([1]; compound concentrations:100 nM and 1000 nM (sheet 'Lestaurtinib' of Supplementary Table 1),run:Lestaurtinib_02748_R3,Plate:MR024) was 440 nM and the potency estimated from few doses ([1]; compound concentrations:100 nM and 1000 nM (sheet 'Lestaurtinib' of Supplementary Table 1),run:Lestaurtinib_02752_R1,Plate:MR025) was 489 nM. The potency estimated from few doses ([1]; compound concentrations:100 nM and 1000 nM (sheet 'Lestaurtinib' of Supplementary Table 1),run:Lestaurtinib_02752_R2,Plate:MR025) was 414 nM, the potency estimated from few doses ([1]; compound concentrations:100 nM and 1000 nM (sheet 'Lestaurtinib' of Supplementary Table 1),run:Lestaurtinib_02752_R3,Plate:MR025) was 448 nM and the potency estimated from few doses ([1]; compound concentrations:100 nM and 1000 nM (sheet 'Lestaurtinib' of Supplementary Table 1),run:Lestaurtinib_02765_R1,Plate:MR026) was 524 nM. The potency estimated from few doses ([1]; compound concentrations:100 nM and 1000 nM (sheet 'Lestaurtinib' of Supplementary Table 1),run:Lestaurtinib_02765_R3,Plate:MR026) was 568 nM, the potency estimated from few doses ([1]; compound concentrations:100 nM and 1000 nM (sheet 'Lestaurtinib' of Supplementary Table 1),run:Lestaurtinib_02766_R1,Plate:MR027) was 532 nM and the potency estimated from few doses ([1]; compound concentrations:100 nM and 1000 nM (sheet 'Lestaurtinib' of Supplementary Table 1),run:Lestaurtinib_02766_R2,Plate:MR027) was 582 nM. It also gave a potency estimated from few doses ([1]; compound concentrations:100 nM and 1000 nM (sheet 'Lestaurtinib' of Supplementary Table 1),run:Lestaurtinib_02766_R3,Plate:MR027) of 483 nM, a potency estimated from few doses ([1]; compound concentrations:100 nM and 1000 nM (sheet 'Lestaurtinib' of Supplementary Table 1),run:Lestaurtinib_02768_R1,Plate:MR028) of 403 nM and a potency estimated from few doses ([1]; compound concentrations:100 nM and 1000 nM (sheet 'Lestaurtinib' of Supplementary Table 1),run:Lestaurtinib_02768_R2,Plate:MR028) of 488 nM. It also gave a potency estimated from few doses ([1]; compound concentrations:100 nM and 1000 nM (sheet 'Lestaurtinib' of Supplementary Table 1),run:Lestaurtinib_02768_R3,Plate:MR028) of 424 nM, a potency estimated from few doses ([1]; compound concentrations:100 nM and 1000 nM (sheet 'Lestaurtinib' of Supplementary Table 1),run:Lestaurtinib_02795_R1,Plate:MR022) of 453 nM and a potency estimated from few doses ([1]; compound concentrations:100 nM and 1000 nM (sheet 'Lestaurtinib' of Supplementary Table 1),run:Lestaurtinib_02795_R2,Plate:MR022) of 443 nM. It also gave a potency estimated from few doses ([1]; compound concentrations:100 nM and 1000 nM (sheet 'Lestaurtinib' of Supplementary Table 1),run:Lestaurtinib_02795_R3,Plate:MR022) of 422 nM, a potency estimated from few doses ([1]; compound concentrations:100 nM and 1000 nM (sheet 'Lestaurtinib' of Supplementary Table 1),run:Lestaurtinib_02802_R1,Plate:MR029) of 473 nM and a potency estimated from few doses ([1]; compound concentrations:100 nM and 1000 nM (sheet 'Lestaurtinib' of Supplementary Table 1),run:Lestaurtinib_02802_R2,Plate:MR029) of 433 nM. For the same substance, the potency estimated from few doses ([1]; compound concentrations:100 nM and 1000 nM (sheet 'Lestaurtinib' of Supplementary Table 1),run:Lestaurtinib_02802_R3,Plate:MR029) was 181 nM, the potency estimated from few doses ([1]; compound concentrations:100 nM and 1000 nM (sheet 'Lestaurtinib' of Supplementary Table 1),run:Lestaurtinib_03172_R1,Plate:MR031) was 435 nM and the potency estimated from few doses ([1]; compound concentrations:100 nM and 1000 nM (sheet 'Lestaurtinib' of Supplementary Table 1),run:Lestaurtinib_03172_R3,Plate:MR031) was 358 nM. For the same substance, the potency estimated from few doses ([1]; compound concentrations:100 nM and 1000 nM (sheet 'Lestaurtinib' of Supplementary Table 1),run:Lestaurtinib_03252_R2,Plate:MR032) was 94.9 nM, the potency estimated from few doses ([1]; compound concentrations:100 nM and 1000 nM (sheet 'Lestaurtinib' of Supplementary Table 1),run:Lestaurtinib_03260_R1,Plate:MR033) was 514 nM and the potency estimated from few doses ([1]; compound concentrations:100 nM and 1000 nM (sheet 'Lestaurtinib' of Supplementary Table 1),run:Lestaurtinib_03260_R2,Plate:MR033) was 559 nM. It also gave a potency estimated from few doses ([1]; compound concentrations:100 nM and 1000 nM (sheet 'Lestaurtinib' of Supplementary Table 1),run:Lestaurtinib_03260_R3,Plate:MR033) of 518 nM, a potency estimated from few doses ([2]; compound concentrations:100 nM and 1000 nM (sheet 'Lestaurtinib' of Supplementary Table 1),run:Lestaurtinib_02339_R1,Plate:MR001) of 80.5 nM and a potency estimated from few doses ([2]; compound concentrations:100 nM and 1000 nM (sheet 'Lestaurtinib' of Supplementary Table 1),run:Lestaurtinib_02339_R2,Plate:MR001) of 64.4 nM. For the same substance, the potency estimated from few doses ([2]; compound concentrations:100 nM and 1000 nM (sheet 'Lestaurtinib' of Supplementary Table 1),run:Lestaurtinib_02339_R3,Plate:MR001) was 51.7 nM, the potency estimated from few doses ([2]; compound concentrations:100 nM and 1000 nM (sheet 'Lestaurtinib' of Supplementary Table 1),run:Lestaurtinib_02364_R2,Plate:MR002) was 202 nM and the potency estimated from few doses ([2]; compound concentrations:100 nM and 1000 nM (sheet 'Lestaurtinib' of Supplementary Table 1),run:Lestaurtinib_02367_R1,Plate:MR003) was 62.3 nM. It also gave a potency estimated from few doses ([2]; compound concentrations:100 nM and 1000 nM (sheet 'Lestaurtinib' of Supplementary Table 1),run:Lestaurtinib_02367_R2,Plate:MR003) of 75.5 nM, a potency estimated from few doses ([2]; compound concentrations:100 nM and 1000 nM (sheet 'Lestaurtinib' of Supplementary Table 1),run:Lestaurtinib_02381_R1,Plate:MR004) of 71 nM and a potency estimated from few doses ([2]; compound concentrations:100 nM and 1000 nM (sheet 'Lestaurtinib' of Supplementary Table 1),run:Lestaurtinib_02381_R2,Plate:MR004) of 73.6 nM. It also gave a potency estimated from few doses ([2]; compound concentrations:100 nM and 1000 nM (sheet 'Lestaurtinib' of Supplementary Table 1),run:Lestaurtinib_02381_R3,Plate:MR004) of 93.7 nM, a potency estimated from few doses ([2]; compound concentrations:100 nM and 1000 nM (sheet 'Lestaurtinib' of Supplementary Table 1),run:Lestaurtinib_02407_R1,Plate:MR005) of 45.6 nM and a potency estimated from few doses ([2]; compound concentrations:100 nM and 1000 nM (sheet 'Lestaurtinib' of Supplementary Table 1),run:Lestaurtinib_02407_R2,Plate:MR005) of 39.3 nM. The potency estimated from few doses ([2]; compound concentrations:100 nM and 1000 nM (sheet 'Lestaurtinib' of Supplementary Table 1),run:Lestaurtinib_02407_R3,Plate:MR005) was 47.3 nM.
